Reference: paper PMC7862700, “An all-to-all approach to the identification of sequence-specific readers for epigenetic DNA modifications on cytosine”

Legend:
Test in all cases: DAPPL (digital affinity profiling via proximity ligation, sequencing); 10 mM Tris-HCl pH 7.5, 50 mM NaCl, 1 mM DTT, 4% glycerol, room temperature, 30 min; GST-TFs on glutathione beads, 16-mer random dsDNA library, 0.1% formaldehyde crosslink after washing; high values mean tight binding
Settings in all cases: protein: recombinant; tags: N-terminal GST; dsDNA, one strand shown
ELK1 = target: T1, ELK1 (Homo sapiens, UniProt P19419 1-428)
T1 sequence: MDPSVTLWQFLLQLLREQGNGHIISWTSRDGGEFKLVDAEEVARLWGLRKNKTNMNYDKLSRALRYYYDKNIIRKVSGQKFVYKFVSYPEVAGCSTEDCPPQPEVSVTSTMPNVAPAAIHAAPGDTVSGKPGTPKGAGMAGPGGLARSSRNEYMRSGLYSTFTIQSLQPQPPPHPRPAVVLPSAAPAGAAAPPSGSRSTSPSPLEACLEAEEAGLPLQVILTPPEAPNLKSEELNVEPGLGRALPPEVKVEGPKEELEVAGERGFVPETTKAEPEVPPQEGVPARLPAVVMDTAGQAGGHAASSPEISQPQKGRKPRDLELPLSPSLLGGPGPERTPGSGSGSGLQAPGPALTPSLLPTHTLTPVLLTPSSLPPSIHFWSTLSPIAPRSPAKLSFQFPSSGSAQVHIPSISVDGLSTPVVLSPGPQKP
Procedure, shortened: (§1)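 Binding signal is each hexamer's read frequency for a factor divided by its frequency in the tag-only sample. The factors were GST-fused human transcription factors from yeast, captured on glutathione beads, DNA-barcoded and pooled with that sample. Pools were incubated with 200 nmole of a random double-stranded 16-mer DNA library in Tris/NaCl/DTT/glycerol buffer at room temperature for 30 min, then washed, crosslinked with 0.1% formaldehyde, proximity-ligated with BsaI/T4 ligase (1 h, 37 °C), PCR-amplified and sequenced on an Illumina NextSeq500.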

GABPA = target: T2, GABPA (Homo sapiens, UniProt Q06546 1-454)
T2 sequence: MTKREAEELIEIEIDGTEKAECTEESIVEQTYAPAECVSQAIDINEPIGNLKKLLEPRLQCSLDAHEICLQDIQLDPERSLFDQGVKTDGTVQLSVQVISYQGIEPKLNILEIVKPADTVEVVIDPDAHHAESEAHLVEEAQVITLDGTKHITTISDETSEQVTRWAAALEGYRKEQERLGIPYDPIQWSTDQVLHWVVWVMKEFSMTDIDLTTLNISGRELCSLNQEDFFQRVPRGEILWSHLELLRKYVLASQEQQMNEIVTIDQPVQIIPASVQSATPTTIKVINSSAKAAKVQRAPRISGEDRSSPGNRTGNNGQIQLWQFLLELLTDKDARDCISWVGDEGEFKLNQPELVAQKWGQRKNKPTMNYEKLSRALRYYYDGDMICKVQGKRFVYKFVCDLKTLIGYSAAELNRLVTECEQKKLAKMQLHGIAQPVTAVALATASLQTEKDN
Procedure, shortened: as §1

ERG = target: T3, ERG (Homo sapiens, UniProt P11308 1-479)
T3 sequence: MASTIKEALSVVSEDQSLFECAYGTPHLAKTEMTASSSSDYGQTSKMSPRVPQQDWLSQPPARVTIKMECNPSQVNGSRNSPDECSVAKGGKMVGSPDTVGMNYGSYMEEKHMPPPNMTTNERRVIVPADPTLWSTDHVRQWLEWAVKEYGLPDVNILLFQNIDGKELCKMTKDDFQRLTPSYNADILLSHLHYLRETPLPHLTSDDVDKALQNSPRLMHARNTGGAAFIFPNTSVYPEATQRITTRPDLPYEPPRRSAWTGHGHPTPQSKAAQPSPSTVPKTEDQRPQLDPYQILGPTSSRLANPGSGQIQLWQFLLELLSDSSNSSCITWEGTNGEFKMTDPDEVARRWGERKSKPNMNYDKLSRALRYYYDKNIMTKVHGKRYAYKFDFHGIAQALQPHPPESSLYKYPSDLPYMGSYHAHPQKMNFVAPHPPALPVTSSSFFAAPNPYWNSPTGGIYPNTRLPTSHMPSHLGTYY
Procedure, shortened: as §1

ELF1 = ELF1 (Homo sapiens, UniProt P32519 1-619)
ELF1, sequence (P32519 whole entry): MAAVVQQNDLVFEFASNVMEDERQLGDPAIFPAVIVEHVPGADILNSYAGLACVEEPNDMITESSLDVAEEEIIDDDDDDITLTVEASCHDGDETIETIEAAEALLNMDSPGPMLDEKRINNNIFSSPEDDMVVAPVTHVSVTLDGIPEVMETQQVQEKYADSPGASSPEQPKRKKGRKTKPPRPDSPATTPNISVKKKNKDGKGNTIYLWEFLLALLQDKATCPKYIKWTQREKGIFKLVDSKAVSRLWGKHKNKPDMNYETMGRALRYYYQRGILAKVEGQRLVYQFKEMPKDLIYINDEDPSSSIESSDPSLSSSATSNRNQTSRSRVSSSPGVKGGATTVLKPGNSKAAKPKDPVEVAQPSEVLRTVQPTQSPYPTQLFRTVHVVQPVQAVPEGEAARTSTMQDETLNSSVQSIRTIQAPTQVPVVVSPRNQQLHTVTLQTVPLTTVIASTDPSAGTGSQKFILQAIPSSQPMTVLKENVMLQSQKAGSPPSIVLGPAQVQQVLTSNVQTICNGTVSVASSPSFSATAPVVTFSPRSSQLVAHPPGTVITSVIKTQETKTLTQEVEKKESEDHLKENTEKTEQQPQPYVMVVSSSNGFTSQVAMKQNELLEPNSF
Procedure, shortened: as §1

EHF = target: T4, EHF (Homo sapiens, UniProt Q9NZC4 1-300)
T4 sequence: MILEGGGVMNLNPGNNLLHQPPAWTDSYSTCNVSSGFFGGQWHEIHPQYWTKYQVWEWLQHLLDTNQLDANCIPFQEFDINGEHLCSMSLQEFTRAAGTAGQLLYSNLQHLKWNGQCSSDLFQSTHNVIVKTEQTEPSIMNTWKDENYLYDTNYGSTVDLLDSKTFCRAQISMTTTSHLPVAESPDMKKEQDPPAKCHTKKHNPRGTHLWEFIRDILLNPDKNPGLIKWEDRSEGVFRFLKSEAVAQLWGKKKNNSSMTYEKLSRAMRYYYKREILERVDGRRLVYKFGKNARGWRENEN
Procedure, shortened: as §1

SPIB = SPIB (Homo sapiens, UniProt Q01892 1-262)
SPIB, sequence (Q01892 whole entry): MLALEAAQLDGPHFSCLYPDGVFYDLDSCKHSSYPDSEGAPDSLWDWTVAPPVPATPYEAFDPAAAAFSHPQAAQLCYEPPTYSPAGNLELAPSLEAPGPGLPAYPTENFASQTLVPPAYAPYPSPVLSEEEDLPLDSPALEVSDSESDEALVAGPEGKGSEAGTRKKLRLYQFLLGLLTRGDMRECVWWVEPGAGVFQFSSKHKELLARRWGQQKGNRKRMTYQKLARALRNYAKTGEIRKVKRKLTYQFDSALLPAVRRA
Procedure, shortened: as §1

FEV = target: T5, FEV (Homo sapiens, UniProt Q99581 1-238)
T5 sequence: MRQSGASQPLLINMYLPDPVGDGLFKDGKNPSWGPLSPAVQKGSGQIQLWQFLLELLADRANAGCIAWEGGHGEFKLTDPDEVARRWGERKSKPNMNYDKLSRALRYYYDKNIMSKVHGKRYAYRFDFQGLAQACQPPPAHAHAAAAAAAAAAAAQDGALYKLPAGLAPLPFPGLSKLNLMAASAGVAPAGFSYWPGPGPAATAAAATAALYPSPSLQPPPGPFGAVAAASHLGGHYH
Procedure, shortened: as §1

ETV5 = ETV5 (Homo sapiens, UniProt P41161 1-510)
ETV5, sequence (P41161 whole entry): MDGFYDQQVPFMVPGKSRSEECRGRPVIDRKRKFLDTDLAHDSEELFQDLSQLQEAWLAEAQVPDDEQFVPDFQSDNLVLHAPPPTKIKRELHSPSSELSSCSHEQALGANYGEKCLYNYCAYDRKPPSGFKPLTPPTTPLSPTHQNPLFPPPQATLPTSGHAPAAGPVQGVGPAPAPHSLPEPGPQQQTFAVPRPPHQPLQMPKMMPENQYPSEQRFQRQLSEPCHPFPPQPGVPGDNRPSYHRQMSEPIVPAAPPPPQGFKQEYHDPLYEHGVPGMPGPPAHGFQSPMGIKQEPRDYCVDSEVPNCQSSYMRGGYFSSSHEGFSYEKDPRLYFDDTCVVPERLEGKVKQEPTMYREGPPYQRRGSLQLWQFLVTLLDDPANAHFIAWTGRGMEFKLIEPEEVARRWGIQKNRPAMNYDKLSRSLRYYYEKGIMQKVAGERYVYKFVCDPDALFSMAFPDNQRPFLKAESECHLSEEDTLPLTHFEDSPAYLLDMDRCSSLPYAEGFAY
Procedure, shortened: as §1

ELF4 = ELF4 (Homo sapiens, UniProt Q99607 1-663)
ELF4, sequence (Q99607 whole entry): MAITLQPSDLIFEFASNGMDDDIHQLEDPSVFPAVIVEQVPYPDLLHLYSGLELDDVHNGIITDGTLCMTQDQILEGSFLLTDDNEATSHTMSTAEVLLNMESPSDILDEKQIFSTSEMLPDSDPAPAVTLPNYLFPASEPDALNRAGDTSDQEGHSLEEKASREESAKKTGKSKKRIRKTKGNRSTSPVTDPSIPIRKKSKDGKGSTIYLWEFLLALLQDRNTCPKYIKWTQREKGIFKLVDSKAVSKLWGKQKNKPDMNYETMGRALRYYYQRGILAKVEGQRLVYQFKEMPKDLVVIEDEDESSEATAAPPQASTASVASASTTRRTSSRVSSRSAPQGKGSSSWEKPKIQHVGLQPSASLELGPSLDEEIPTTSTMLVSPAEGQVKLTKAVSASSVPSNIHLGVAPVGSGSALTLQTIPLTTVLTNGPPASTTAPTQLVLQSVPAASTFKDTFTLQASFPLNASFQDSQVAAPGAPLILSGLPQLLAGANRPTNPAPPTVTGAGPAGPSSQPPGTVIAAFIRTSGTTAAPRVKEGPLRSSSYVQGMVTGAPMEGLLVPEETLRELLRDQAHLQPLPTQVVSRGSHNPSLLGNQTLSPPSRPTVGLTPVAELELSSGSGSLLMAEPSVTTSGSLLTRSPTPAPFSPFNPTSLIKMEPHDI
Procedure, shortened: as §1

ELK4 = target: T6, ELK4 (Homo sapiens, UniProt P28324-2 1-405)
T6 sequence: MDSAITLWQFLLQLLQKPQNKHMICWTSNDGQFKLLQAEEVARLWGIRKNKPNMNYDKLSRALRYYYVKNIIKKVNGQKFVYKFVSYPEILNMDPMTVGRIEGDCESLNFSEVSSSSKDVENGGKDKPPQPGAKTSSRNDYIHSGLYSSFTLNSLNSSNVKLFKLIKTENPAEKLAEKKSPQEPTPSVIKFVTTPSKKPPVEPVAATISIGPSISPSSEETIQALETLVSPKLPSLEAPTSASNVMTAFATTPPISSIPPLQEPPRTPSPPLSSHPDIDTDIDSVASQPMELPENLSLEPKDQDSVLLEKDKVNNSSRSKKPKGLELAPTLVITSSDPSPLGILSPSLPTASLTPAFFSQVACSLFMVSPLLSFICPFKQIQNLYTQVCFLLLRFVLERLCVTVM
Procedure, shortened: as §1

ELF3 = target: T7, ELF3 (Homo sapiens, UniProt P78545 1-371)
T7 sequence: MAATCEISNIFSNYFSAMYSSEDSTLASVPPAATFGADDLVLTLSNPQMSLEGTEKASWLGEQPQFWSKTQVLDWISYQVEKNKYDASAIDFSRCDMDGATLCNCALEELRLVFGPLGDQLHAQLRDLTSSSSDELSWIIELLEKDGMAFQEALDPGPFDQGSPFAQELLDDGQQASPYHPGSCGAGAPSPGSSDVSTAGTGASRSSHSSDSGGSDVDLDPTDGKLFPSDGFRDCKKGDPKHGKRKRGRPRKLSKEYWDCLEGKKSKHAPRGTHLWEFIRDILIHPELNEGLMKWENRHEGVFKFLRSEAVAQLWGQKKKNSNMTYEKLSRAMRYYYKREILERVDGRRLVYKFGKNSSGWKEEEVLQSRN
Procedure, shortened: as §1

ETV1 = ETV1 (Homo sapiens, UniProt P50549 1-477)
ETV1, sequence (P50549 whole entry): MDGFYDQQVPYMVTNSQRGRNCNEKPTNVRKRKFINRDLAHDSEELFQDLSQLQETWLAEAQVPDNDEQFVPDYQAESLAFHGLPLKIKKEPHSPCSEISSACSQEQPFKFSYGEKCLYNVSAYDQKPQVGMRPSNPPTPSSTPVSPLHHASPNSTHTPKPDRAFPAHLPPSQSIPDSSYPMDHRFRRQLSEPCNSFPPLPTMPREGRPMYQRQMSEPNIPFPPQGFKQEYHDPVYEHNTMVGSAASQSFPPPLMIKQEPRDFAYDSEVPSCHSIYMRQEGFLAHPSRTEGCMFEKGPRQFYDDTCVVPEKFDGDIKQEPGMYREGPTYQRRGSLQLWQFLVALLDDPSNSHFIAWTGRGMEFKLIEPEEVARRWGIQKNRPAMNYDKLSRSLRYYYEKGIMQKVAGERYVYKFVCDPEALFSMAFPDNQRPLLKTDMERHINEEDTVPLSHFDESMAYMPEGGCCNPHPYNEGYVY
Procedure, shortened: as §1

ERF = target: T8, ERF (Homo sapiens, UniProt P50548 1-548)
T8 sequence: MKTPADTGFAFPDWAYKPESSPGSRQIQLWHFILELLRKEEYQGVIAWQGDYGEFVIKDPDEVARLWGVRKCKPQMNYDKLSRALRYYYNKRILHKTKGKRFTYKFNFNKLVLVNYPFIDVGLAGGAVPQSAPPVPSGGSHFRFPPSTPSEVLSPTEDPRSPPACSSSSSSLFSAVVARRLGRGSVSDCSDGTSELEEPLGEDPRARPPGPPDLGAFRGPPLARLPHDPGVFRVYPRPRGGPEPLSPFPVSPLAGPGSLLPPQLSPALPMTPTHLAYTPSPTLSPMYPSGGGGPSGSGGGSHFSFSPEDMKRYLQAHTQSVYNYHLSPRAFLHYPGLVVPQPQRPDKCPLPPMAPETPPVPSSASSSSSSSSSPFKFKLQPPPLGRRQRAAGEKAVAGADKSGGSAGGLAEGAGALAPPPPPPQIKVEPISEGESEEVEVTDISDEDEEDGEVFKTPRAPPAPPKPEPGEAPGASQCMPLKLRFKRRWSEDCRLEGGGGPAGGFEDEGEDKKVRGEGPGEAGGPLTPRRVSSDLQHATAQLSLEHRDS
Procedure, shortened: as §1

ETV3L = target: T9, ETV3L (Homo sapiens, UniProt Q6ZN32 1-361)
T9 sequence: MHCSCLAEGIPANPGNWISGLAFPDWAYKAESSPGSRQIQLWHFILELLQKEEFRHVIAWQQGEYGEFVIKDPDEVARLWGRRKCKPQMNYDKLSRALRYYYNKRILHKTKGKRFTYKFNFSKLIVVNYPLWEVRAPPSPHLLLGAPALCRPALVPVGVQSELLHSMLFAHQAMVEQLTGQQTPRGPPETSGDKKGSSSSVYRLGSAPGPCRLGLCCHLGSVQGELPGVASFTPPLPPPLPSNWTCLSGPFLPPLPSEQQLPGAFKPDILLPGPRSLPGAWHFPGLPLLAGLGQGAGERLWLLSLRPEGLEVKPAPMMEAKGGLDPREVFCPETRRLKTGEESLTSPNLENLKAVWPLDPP
Procedure, shortened: as §1

ETS2 = target: T10, ETS2 (Homo sapiens, UniProt P15036 1-469)
T10 sequence: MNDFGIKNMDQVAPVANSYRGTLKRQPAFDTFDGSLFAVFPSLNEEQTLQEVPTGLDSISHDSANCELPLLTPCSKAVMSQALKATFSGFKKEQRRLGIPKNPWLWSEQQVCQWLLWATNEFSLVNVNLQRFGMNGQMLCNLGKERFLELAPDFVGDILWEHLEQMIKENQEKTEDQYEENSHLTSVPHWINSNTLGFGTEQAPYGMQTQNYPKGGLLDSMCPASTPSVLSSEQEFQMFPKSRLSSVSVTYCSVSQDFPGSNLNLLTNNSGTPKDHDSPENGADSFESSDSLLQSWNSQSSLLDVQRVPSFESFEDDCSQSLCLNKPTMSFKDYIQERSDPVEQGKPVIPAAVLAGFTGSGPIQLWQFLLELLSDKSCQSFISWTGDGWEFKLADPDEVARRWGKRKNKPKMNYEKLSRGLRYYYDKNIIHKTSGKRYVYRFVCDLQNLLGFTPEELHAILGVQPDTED
Procedure, shortened: as §1

SPDEF = target: T11, SPDEF (Homo sapiens, UniProt O95238 1-335)
T11 sequence: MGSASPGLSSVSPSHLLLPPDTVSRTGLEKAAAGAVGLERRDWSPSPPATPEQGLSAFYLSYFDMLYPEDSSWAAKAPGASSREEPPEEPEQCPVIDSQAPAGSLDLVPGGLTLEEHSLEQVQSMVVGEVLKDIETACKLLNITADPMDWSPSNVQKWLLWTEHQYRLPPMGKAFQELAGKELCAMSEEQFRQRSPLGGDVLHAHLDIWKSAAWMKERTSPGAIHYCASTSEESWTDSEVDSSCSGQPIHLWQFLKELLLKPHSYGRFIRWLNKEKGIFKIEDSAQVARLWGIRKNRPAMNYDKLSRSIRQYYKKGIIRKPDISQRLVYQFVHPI
Procedure, shortened: as §1

ETV7 = target: T12, ETV7 (Homo sapiens, UniProt Q9Y603 1-341)
T12 sequence: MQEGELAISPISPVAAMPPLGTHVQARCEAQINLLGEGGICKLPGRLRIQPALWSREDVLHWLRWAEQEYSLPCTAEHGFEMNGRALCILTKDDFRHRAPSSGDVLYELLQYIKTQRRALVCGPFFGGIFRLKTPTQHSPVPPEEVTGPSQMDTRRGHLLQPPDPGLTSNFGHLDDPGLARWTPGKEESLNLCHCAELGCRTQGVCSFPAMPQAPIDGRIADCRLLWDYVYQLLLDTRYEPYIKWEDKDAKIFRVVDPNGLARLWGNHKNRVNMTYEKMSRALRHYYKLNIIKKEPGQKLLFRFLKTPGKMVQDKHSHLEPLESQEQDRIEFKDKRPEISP
Procedure, shortened: as §1

ETV3 = target: T13, ETV3 (Homo sapiens, UniProt P41162-2 1-143)
T13 sequence: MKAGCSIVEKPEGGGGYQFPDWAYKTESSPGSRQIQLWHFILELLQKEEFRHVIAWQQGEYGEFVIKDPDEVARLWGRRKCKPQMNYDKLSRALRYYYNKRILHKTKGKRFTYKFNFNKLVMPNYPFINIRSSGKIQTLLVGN
Procedure, shortened: as §1

ETV6 = ETV6 (Homo sapiens, UniProt P41212 1-452)
ETV6, sequence (P41212 whole entry): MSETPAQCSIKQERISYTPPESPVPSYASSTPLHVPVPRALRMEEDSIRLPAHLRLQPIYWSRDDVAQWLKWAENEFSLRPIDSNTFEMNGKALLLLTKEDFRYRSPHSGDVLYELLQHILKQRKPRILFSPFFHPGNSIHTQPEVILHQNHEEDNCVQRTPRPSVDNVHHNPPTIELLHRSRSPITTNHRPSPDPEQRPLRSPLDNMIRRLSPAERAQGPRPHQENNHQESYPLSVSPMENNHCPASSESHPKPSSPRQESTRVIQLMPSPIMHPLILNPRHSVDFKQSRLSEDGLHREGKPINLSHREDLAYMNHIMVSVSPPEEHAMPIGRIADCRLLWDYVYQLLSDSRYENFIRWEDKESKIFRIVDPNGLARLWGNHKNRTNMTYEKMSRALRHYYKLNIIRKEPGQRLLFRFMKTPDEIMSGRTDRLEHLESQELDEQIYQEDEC
Procedure, shortened: as §1

For ATAATG, the binding signal (ELK1) was 1.1 fold enrichment (6-mer frequency, TF over GST control), the binding signal (GABPA) was 1.06 fold enrichment (6-mer frequency, TF over GST control) and the binding signal (ERG) was 1.03 fold enrichment (6-mer frequency, TF over GST control). For the same sequence, the binding signal (ELF1) was 1.11 fold enrichment (6-mer frequency, TF over GST control), the binding signal (EHF) was 1.14 fold enrichment (6-mer frequency, TF over GST control) and the binding signal (SPIB) was 1.19 fold enrichment (6-mer frequency, TF over GST control). For the same sequence, the binding signal (FEV) was 1.08 fold enrichment (6-mer frequency, TF over GST control), the binding signal (ETV5) was 1.09 fold enrichment (6-mer frequency, TF over GST control) and the binding signal (ELF4) was 1.06 fold enrichment (6-mer frequency, TF over GST control). The binding signal (ELK4) was 1.16 fold enrichment (6-mer frequency, TF over GST control), the binding signal (ELF3) was 1.03 fold enrichment (6-mer frequency, TF over GST control) and the binding signal (ETV1) was 1.16 fold enrichment (6-mer frequency, TF over GST control). For the same sequence, the binding signal (ERF) was 1.09 fold enrichment (6-mer frequency, TF over GST control), the binding signal (ETV3L) was 1.2 fold enrichment (6-mer frequency, TF over GST control) and the binding signal (ETS2) was 1.14 fold enrichment (6-mer frequency, TF over GST control). For the same sequence, the binding signal (SPDEF) was 1.06 fold enrichment (6-mer frequency, TF over GST control), the binding signal (ETV7) was 1.01 fold enrichment (6-mer frequency, TF over GST control) and the binding signal (ETV3) was 1.09 fold enrichment (6-mer frequency, TF over GST control). For the same sequence, the binding signal (ETV6) was 1.09 fold enrichment (6-mer frequency, TF over GST control).
